{"source": "ChEMBL document CHEMBL1961873", "about": "“Compounds: GSK PKIS; Assays: Nanosyn kinase panel” (2012)"}
{"target": "Serine/threonine-protein kinase PAK 5 (Homo sapiens) (UniProt Q9P286)", "sequence (Q9P286 whole entry, looked up)": "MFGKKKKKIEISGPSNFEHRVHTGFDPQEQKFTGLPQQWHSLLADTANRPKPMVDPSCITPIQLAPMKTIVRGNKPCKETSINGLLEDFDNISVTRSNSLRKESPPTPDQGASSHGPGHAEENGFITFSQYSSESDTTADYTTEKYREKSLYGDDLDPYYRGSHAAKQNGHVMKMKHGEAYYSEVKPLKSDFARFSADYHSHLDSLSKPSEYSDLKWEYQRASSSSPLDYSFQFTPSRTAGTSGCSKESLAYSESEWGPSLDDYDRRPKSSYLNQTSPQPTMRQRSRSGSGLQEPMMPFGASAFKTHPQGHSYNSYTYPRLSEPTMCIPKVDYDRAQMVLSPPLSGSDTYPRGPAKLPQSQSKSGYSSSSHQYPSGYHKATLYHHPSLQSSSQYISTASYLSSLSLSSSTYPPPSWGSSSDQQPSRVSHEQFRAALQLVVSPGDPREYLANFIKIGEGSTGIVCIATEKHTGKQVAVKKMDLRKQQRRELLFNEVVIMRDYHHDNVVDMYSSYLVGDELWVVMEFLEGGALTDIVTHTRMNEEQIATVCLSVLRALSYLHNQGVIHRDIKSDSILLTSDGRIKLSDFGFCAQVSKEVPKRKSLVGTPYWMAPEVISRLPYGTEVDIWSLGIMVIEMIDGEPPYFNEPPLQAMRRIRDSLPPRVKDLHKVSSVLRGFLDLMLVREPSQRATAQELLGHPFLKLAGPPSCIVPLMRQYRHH", "settings": "at 1 µM", "units": {"inhibition": "%"}}
{"compound": "c1ccc(Nc2ncc(-c3ccccc3)o2)cc1", "inhibition": 2.9}
{"compound": "CN(C)C(=O)O[C@H]1CN[C@H](C#Cc2cc3ncnc(Nc4ccc(OCc5cccc(F)c5)c(Cl)c4)c3s2)C1", "inhibition": 1.82}
{"compound": "NS(=O)(=O)c1ccc(N/N=C2\\C(=O)Nc3ccc(Cl)cc32)cc1", "inhibition": 3.28}
{"compound": "O=C1Nc2ccccc2/C1=C/Nc1ccc2[nH]c(=O)[nH]c2c1", "inhibition": 3.2}
{"compound": "CN1CCN(C(=O)c2ccc(NC(=O)Nc3ccc(N(C)c4ccnc(Nc5ccc(CS(C)(=O)=O)cc5)n4)cc3)cc2)CC1", "inhibition": 17.6}
{"compound": "COc1ccc(-c2nn3ncccc3c2-c2ccnc(Nc3cccc(C(F)(F)F)c3)n2)cc1", "inhibition": 1.57}
{"compound": "O=S(=O)(CCOCc1ccc(-c2ccc3ncnc(Nc4ccc(OCc5cccc(F)c5)c(Cl)c4)c3c2)o1)c1ccccc1", "inhibition": -1.3}
{"compound": "COc1cccc(-n2ncc3c(N/N=C/c4ccc(S(C)(=O)=O)cc4)ncnc32)c1", "inhibition": 10.1}
{"compound": "Cc1cc(O)cc(C)c1/C=C/c1cncc(C(=O)N(C)C)c1", "inhibition": 6.26}
{"compound": "Cc1ccc2c(-c3ccnc(Nc4cccc(C(F)(F)F)c4)n3)c(-c3ccccc3)nn2n1", "inhibition": -7}
{"compound": "CS(=O)(=O)CCNCc1nc(-c2ccc3ncnc(Nc4ccc(OCc5cccc(C(F)(F)F)c5)cc4)c3c2)cs1", "inhibition": 1.26}
{"compound": "Cc1ccc(Nc2ccnc(Nc3cccc(C(N)=O)c3)n2)cc1O", "inhibition": 11.2}
{"compound": "CCS(=O)(=O)c1ccc(OC)c(Nc2ncc(-c3cccc(OC)c3)o2)c1", "inhibition": -1.57}
{"compound": "COc1cc2ncnc(Nc3ccc(C)c(O)c3)c2cc1OC", "inhibition": 7.08}
{"compound": "COc1cc2ncnc(Nc3ccc4c(cnn4Cc4ccccc4)c3)c2cc1OC", "inhibition": 2.16}
{"compound": "NS(=O)(=O)c1cccc(-c2cc3ccncc3cc2OCc2ccccc2)c1", "inhibition": -0.51}
{"compound": "Oc1cccc(-c2nc(-c3ccccc3)[nH]c2-c2ccncc2)c1", "inhibition": 15.7}
{"compound": "NC(=O)c1sc(-n2cnc3ccccc32)cc1OCc1ccccc1Br", "inhibition": 5.06}
{"compound": "Cc1nc(-c2ccccc2)n2nc(NCCCN3CCOCC3)ncc12", "inhibition": 1.28}
{"compound": "Cc1ccc(NC(=O)CC2CC2)cc1-c1ccc(C(=O)NCC2CC2)cc1", "inhibition": 5.74}
{"compound": "NC(=O)c1cccc(Nc2nccc(Nc3cccc(F)c3)n2)c1", "inhibition": 1.21}
{"compound": "Nc1nccc(C#Cc2cncnc2Nc2ccc(OCc3cccc(F)c3)c(Cl)c2)n1", "inhibition": -3.56}
{"compound": "NS(=O)(=O)c1ccc(-c2cc3ccncc3cc2OCc2ccccc2)cc1", "inhibition": -3.7}
{"compound": "CCS(=O)(=O)c1ccc(OC)c(Nc2nccc(N(C)c3ccc4c(C)n[nH]c4c3)n2)c1", "inhibition": 0.85}
{"compound": "COc1cccc(-n2nc(C)c3c(N/N=C(\\C)c4ccncc4)ncnc32)c1", "inhibition": -1.22}
{"compound": "COC(=O)c1ccc2c(c1)C(=Cc1cc(Br)c(O)c(Br)c1)C(=O)N2", "inhibition": 10.8}
{"compound": "COc1cccc(-n2ncc3c(N/N=C/c4ccc(C)cc4)ncnc32)c1", "inhibition": 10.7}
{"compound": "NS(=O)(=O)c1ccc(Nc2cc(-c3cccc(O)c3)n[nH]2)cc1", "inhibition": -6.9}
{"compound": "Cc1cc(-c2ccccn2)cc(C)c1/C=C/c1cncc(-c2nn[nH]n2)c1", "inhibition": 0.08}
{"compound": "CCn1c(-c2nonc2N)nc2c(C#CC(C)(C)O)nc(OCCNC)cc21", "inhibition": 12.5}
{"compound": "O=C(Nc1ccc(Oc2ccc3[nH]c(NC(=O)c4ccco4)nc3c2)cc1)Nc1cc(C(F)(F)F)ccc1F", "inhibition": 6.36}
{"compound": "Cc1ccc2c(-c3ccnc(Nc4ccc5c(c4)OCCO5)n3)c(-c3ccc(C(F)(F)F)cc3)nn2n1", "inhibition": -4.92}
{"compound": "[O-][S+]1CCN(Cc2ccc(-c3ccc4ncnc(Nc5ccc(OCc6ccccc6)c(Cl)c5)c4c3)o2)CC1", "inhibition": 1.72}
{"target": "Serine/threonine-protein kinase PAK 6 (Homo sapiens) (UniProt Q9NQU5)", "sequence (Q9NQU5 whole entry, looked up)": "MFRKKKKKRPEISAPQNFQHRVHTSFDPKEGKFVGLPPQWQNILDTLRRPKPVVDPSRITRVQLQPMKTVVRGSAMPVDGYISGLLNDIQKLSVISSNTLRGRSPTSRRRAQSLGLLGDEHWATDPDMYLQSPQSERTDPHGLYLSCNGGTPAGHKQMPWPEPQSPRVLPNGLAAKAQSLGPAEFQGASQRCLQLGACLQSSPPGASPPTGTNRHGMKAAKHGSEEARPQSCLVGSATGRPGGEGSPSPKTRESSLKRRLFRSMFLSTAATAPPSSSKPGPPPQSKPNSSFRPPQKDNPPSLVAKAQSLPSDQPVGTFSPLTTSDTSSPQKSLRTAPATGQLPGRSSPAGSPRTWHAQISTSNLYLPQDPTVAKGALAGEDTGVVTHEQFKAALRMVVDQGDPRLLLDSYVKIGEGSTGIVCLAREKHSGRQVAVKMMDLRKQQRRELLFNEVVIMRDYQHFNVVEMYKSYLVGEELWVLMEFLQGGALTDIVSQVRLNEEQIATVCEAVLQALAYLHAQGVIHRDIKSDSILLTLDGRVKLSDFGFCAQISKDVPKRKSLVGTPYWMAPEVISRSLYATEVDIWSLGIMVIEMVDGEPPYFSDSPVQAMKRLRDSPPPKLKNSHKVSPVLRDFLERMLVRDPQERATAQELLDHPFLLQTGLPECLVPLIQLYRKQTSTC", "settings": "at 0.1 µM", "units": {"inhibition": "%"}}
{"compound": "CN(C)C(=O)O[C@H]1CN[C@H](C#Cc2cc3ncnc(Nc4ccc(OCc5cccc(F)c5)c(Cl)c4)c3s2)C1", "inhibition": 9.3}
{"compound": "NS(=O)(=O)c1ccc(N/N=C2\\C(=O)Nc3ccc(Cl)cc32)cc1", "inhibition": -3.69}
{"compound": "O=C1Nc2ccccc2/C1=C/Nc1ccc2[nH]c(=O)[nH]c2c1", "inhibition": -6.58}
{"compound": "COc1ccc(-c2nn3ncccc3c2-c2ccnc(Nc3cccc(C(F)(F)F)c3)n2)cc1", "inhibition": -2.15}
{"compound": "COc1cccc(-n2ncc3c(N/N=C/c4ccc(S(C)(=O)=O)cc4)ncnc32)c1", "inhibition": -8.81}
{"compound": "Cc1cc(O)cc(C)c1/C=C/c1cncc(C(=O)N(C)C)c1", "inhibition": 7.18}
{"compound": "CCS(=O)(=O)c1ccc(OC)c(Nc2ncc(-c3cccc(OC)c3)o2)c1", "inhibition": -4.37}
{"compound": "COc1cc2ncnc(Nc3ccc(C)c(O)c3)c2cc1OC", "inhibition": -1.14}
{"compound": "NS(=O)(=O)c1cccc(-c2cc3ccncc3cc2OCc2ccccc2)c1", "inhibition": -0.02}
{"compound": "Cc1nc(-c2ccccc2)n2nc(NCCCN3CCOCC3)ncc12", "inhibition": -9.04}
{"compound": "Nc1nccc(C#Cc2cncnc2Nc2ccc(OCc3cccc(F)c3)c(Cl)c2)n1", "inhibition": 5.51}
{"compound": "NS(=O)(=O)c1ccc(Nc2cc(-c3cccc(O)c3)n[nH]2)cc1", "inhibition": -0.89}
{"compound": "O=C(Nc1ccc(Oc2ccc3[nH]c(NC(=O)c4ccco4)nc3c2)cc1)Nc1cc(C(F)(F)F)ccc1F", "inhibition": 2.79}
{"compound": "Cc1ccc2c(-c3ccnc(Nc4ccc5c(c4)OCCO5)n3)c(-c3ccc(C(F)(F)F)cc3)nn2n1", "inhibition": 7.58}
{"compound": "[O-][S+]1CCN(Cc2ccc(-c3ccc4ncnc(Nc5ccc(OCc6ccccc6)c(Cl)c5)c4c3)o2)CC1", "inhibition": -9.51}
